From PubChem BioAssay AID1508644 (National Center for Advancing Translational Sciences (NCATS), 2021) come the findings set out here.

Records with an inconclusive call do not appear. The source made the active and inactive calls. Calls come from the whole dose curve; as a rule, active = well fitted inhibition curve with a large enough effect; inconclusive = small, poorly fitted or top-dose-only effect; inactive = no such curve, though single readings can be large or run the other way.

Peripheral myelin protein 22 (Rattus norvegicus), sequence (P25094 whole entry, looked up): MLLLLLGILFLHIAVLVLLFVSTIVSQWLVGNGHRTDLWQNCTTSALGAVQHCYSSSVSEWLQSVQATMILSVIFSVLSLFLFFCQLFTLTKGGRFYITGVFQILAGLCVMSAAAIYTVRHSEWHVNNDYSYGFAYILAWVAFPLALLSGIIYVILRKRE

The target in the assay is Peripheral myelin protein 22 (Rattus norvegicus) (UniProt P25094). Description: Cell-based HiBiT reporter assay to measure PMP22 protein expression in S16 Pmp22-HiBiT cells. Conditions: S16 Schwann Pmp22-HiBiT, NanoGlo luminescence, 48 h; series mostly up to 27.9 µM. The text has this:
Assay Provider: Jim Inglese Ph.D. National Center for Advancing Translational Science, National Institutes of Health, Rockville, MD CMT is a heterogeneous group of neurological disorders that affect approximately 1 in 2,500 people. In particular, the most common form of CMT, CMT1A is genetically linked to the duplication of the PMP22 gene which leads to Schwann cell overexpression, thus manifesting itself as a typical case of dose-sensitive diseases. To identify small molecule compounds that can mediate the expression of PMP22 we developed a phenotypic assay screening strategy by utilizing genome editing techniques to construct Schwann cell lines containing novel reporter technology to monitor the transcriptional or translational regulation of PMP22. For high sensitivity we use a bioluminescent reporter system embedded in the 3' UTR of the PMP22 gene (S16(c9) Pmp22-F2sN) to identify compounds that inhibit gene expression. […] We can further discriminate the effect of all transcriptionally active molecules on PMP22 translation or stability with an assay that incorporates a short NLuc peptide (HiBiT) at the C-terminus of expressed PMP22 (S16(f8) PMP22-HiBiT) allowing alpha complementation and luminescence detection of membrane-associated PMP22 protein. These assays were screened against the NCATS Sytravon Library Collection. Miniaturization of these assays to 1536-well plate format for quantitative high throughput screening (qHTS) yielded rich data sets immediately from the qHTS assay (S16(c9) Pmp22-F2sN), when compared with data from a cell viability assay (Cell TiterGlo) to identify compounds that decreased the output signals through cellular toxicity to streamline the selection process of actives for subsequent characterization using the HiBiT assay (S16(f8) PMP22-HiBiT).
Cell-based HiBiT reporter assay in S16 Pmp22-HiBiT cells PROTOCOL TABLE (format as described by Inglese J, Shamu CE and Guy RK. 2007) SEQUENCE No. (e.g., 1, 2, 3, etc.); PARAMETER (e.g., Cells, Incubation, Reagent, etc.); VALUE and DESCRIPTION. 1. Cells. Add 1,500 cells in 5 uL in growth media (DMEM High Glucose, No Phenol Red media + 10% heat-inactivated FBS + 1% Pen/Strep supplemented media) per well into Greiner 1536-well white/solid bottom high base, TC-treated plates. 2. Compounds. Library compounds and controls added at 23nL per well, transferred by Pin Tool. 3. Incubation. Incubate plates at 37C, 5% CO2, 95% RH for 48 h. 4. Media removal. Invert and centrifuge plates. 5. Reagent. Add 3uL NanoGlo HiBiT Lytic Detection Reagent per well of Greiner 1536-well plates. 6. Incubation. Incubate plates at room temperature for 15 min., protect from light. 7. Detector. NLuc luminescence measured using CCD-based camera (Viewlux). NOTES (numbers refer to Sequence numbers above; values are from representative experiments) 7. Luminescence Read: Clear filter; Exposure = 10 sec, Gain = High, Speed = Slow, Binning = 2X REFERENCES: 1. Inglese J, Shamu CE and Guy RK, Reporting data from high throughput screening of small molecule libraries, Nature Chemical Biology, 2007, 3(8): 438-441. doi.org/10.1038/nchembio0807-438 2. Yasgar A, Shinn P, Jadhav A, Auld DS, Michael S, Zheng W, Austin CP, Inglese J and Simeonov A, Compound Management for Quantitative High-Throughput Screening. J. Assoc. Lab. Auto., 2008, 13: 79-89. doi: 10.1016/j.jala.2007.12.004
In general terms: The HiBiT peptide binds its large partner to form an active luciferase.
Take `Cc1ccc(C)c(NC(=O)Cn2c(=O)n(Cc3ccccc3)c(=O)c3oc4ccccc4c32)c1`: the Potency is 14.5 µM (active).
Next, `Cc1ccc(NC(=O)N2CCc3cc(S(=O)(=O)N4CCC(C)CC4)ccc32)cc1F`: “inactive”.
For `COc1ccc(NC(=O)c2oc3ccccc3c2NC(=O)Cc2ccc(F)cc2)c(OC)c1` the value was “inactive”; for `COc1ccccc1Nc1nn2c(=O)c3ccc(C(=O)Nc4ccc(F)cc4)cc3nc2s1`, 9.12 µM (active).
For the molecule `CCCCS(=O)(=O)c1nc(-c2ccc(Br)cc2)cc(-c2ccccc2)c1C#N`, the Potency result was “inactive”.
For `COCCCNC(=O)c1ccc(-n2c(-c3ccccc3)cc3c2CCC(C)C3)cc1` (centres undefined) the value was 5.75 µM (active).
For `Cc1ccc(C(=O)Nc2ccc(S(=O)(=O)N3CCC(c4nc5ccccc5s4)CC3)cc2)cc1` the value was “inactive”; for `Cn1c(=O)oc2cc(S(=O)(=O)N3CCCC(C(=O)N4CCN(c5ccc(Cl)cc5)CC4)C3)ccc21` (centres undefined), 4.07 µM (active).
Next, `CCc1ccc(OCC(=O)Nc2cc3oc4ccccc4c3cc2OC)cc1`: “inactive”.
As for `Cc1cccc(CS(=O)(=O)c2ncc(Cl)c(C(=O)Nc3nc4ccc(F)cc4s3)n2)c1`, the Potency was 3.63 µM (active).
Next, `Cc1ccc(CN2C(=O)C(O)(c3c(C)[nH]c4ccccc34)c3ccccc32)cc1` (centres undefined): “inactive”; `COc1ccc(Nc2nc3c(S(=O)(=O)c4ccccc4)nnn3c3ccc(Cl)cc23)cc1`: “inactive”.
For `CCCn1c(=N)c(C(=O)NC(C)c2ccccc2)cc2c(=O)n3ccccc3nc21` (centres undefined) the value was “inactive”; for `CCN(CC)CCNC(=O)c1cc(-c2ccc(Br)s2)nc2ccccc12`, “inactive”.
For `Cc1ccc(NC(=O)c2nc(S(=O)(=O)Cc3cccc(C)c3)ncc2Cl)cc1` the value was 4.57 µM (active); for `Cc1ccc(C)c(NC(=O)Cn2c(=O)n(Cc3ccc4c(c3)OCO4)c(=O)c3ccc(C(=O)NC4CCCCC4)cc32)c1`, “inactive”; for `CC(=O)N1CCc2c(sc(NC(=O)CSc3ccccc3)c2-c2nc3ccccc3s2)C1`, 16.2 µM (active).
On to `Cc1cccc(N2CCN(C(=O)C3CCCN(S(=O)(=O)c4ccc5c(c4)oc(=O)n5C)C3)CC2)c1C` (centres undefined), for which the Potency entry was “inactive”.
On to `O=C(NCCCN1CCN(c2ccc(F)cc2)CC1)c1cc2c(Cl)nc3ccccc3c2s1`, for which the Potency entry is “inactive”.
For `COc1ccccc1Nc1c2c(nc3ccc(NC(=O)/C=C/c4cccc(OC)c4OC)cc13)CCCC2` the value was 5.13 µM (active); for `CCOC(=O)c1c(NC(=O)c2nc(S(C)(=O)=O)ncc2Cl)sc(C(C)=O)c1C`, 3.24 µM (active).
Next, `CCc1nnc(NC(=O)c2nc(S(C)(=O)=O)ncc2Cl)s1`: 10.2 µM (active).
For `COc1ccccc1-c1cc(C(F)(F)F)nc(S(=O)(=O)CCCC(=O)Nc2ccccc2F)n1` the value was 10.2 µM (active); for `Cc1c(Cl)cccc1NC(=O)c1oc2ccc(S(=O)(=O)N3CCC4(CC3)OCCO4)cc2c1C`, “inactive”.
Consider `CCOc1ccc(NC(=O)CSc2oc(-c3ccc(F)cc3)nc2S(=O)(=O)c2ccc(C)cc2)cc1`, for which the Potency entry was “inactive”.
Next, `COc1ccc(NC(=O)c2nc(S(=O)(=O)Cc3ccc(C)cc3)ncc2Cl)cc1`: 10.2 µM (active).
For the molecule `COc1ccc(Br)cc1CC1C(=O)Nc2ccccc21` (centres undefined), the Potency is 9.12 µM (active).
Next, `CCS(=O)(=O)c1ncc(Cl)c(C(=O)Nc2c(C(=O)c3ccc(C)cc3)oc3ccccc23)n1`: “inactive”.
For `O=C(Cn1c(-c2cccs2)cc2cc(F)ccc21)NCCCN1CCN(c2ccccc2F)CC1` the value was 12.9 µM (active); for `O=C(Cn1c(-c2cccs2)cc2ccccc21)NCCCN1CCN(c2ccc(F)cc2)CC1`, 6.45 µM (active); for `Cc1ccc(S(=O)(=O)c2nnn3c2nc(NC2CCCCCC2)c2sccc23)cc1C`, 14.5 µM (active).
Consider `Cc1cccc(-n2c(=O)c3c(c4cc(C)ccc4n3C)n(CC(=O)NCCC3=CCCCC3)c2=O)c1`, for which the Potency entry was “inactive”.
Regarding `COc1ccccc1-c1cc(C(F)(F)F)nc(S(=O)(=O)CCCC(=O)Nc2ccc(F)cc2F)n1`, the Potency was 5.13 µM (active).
For `COC(=O)c1ccccc1NC(=O)c1nc(S(=O)(=O)Cc2cccc(C)c2)ncc1Cl` the value was 6.45 µM (active).
Regarding `COC(=O)CS(=O)(=O)c1nc2ccccc2nc1N1CCCCC1`, the Potency is 14.5 µM (active).
Next, `Cc1cccc(Nc2c3c(nc4nncn24)CCC3)c1C`: “inactive”; `Cc1ccc(C)c(N2CCN(CCCNC(=O)Cn3c(-c4cccs4)cc4ccccc43)CC2)c1`: 7.24 µM (active); `CCc1ccc(NC(=O)Cn2c(=O)n(-c3ccc(OC)cc3)c(=O)c3ccc(C(=O)NCc4ccc(C)cc4)cc32)cc1`: “inactive”.
For `Cc1cc(C)c(NC(=O)Cn2c(=O)n(Cc3ccco3)c(=O)c3ccc(C(=O)NC4CCCC4)cc32)c(C)c1` the value was “inactive”.
